Experimental data: PubChem BioAssay (Tox21)
Calls of active or inactive are those of the source. Calls follow the shape of the dose curve; as a rule, active = well fitted curve in the direction sought with a large enough effect in the repeat runs; inconclusive = weak or mixed curves; inactive = flat fitted curve, though single readings scatter.

assay: qHTS assay to test for compound auto fluorescence at 590 nm (red) in HEK293 cells (AID 720679); conditions: red autofluorescence 540/590 nm; series mostly up to 91.3 µM
Text: National Center for Advancing Translational Sciences [NCATS]
NIH Chemical Genomics Center [NCGC]
U.S. Environmental Protection Agency [EPA]
National Institutes of Environmental Health Sciences [NIEHS]
National Toxicology Program [NTP]
U.S. Food and Drug Administration [FDA]
Compound auto fluorescence often interferes with screening of the compound library against various biological targets and signaling pathways. Some of these compounds may have fluorophoric properties. Such properties may interfere with the assay outputs resulting in false positives and/or negatives. To decrease such complications and ensure the compound activities are relevant in terms of biological response, the Tox21 10K compound library was screened for auto fluorescence.
From the fluorophores used as reporter signals in our screening assays, the auto fluorescence equivalencies of compounds against three fluorophores have been evaluated: Triamterene, Fluorescein and Rose Bengal sodium for blue, green and red fluorescence, respectively. The fluorescence intensities were measured using Excitation/Emission wavelengths at 405/460nm, 485/535nm and 540/590nm for blue, green and red labels, respectively. This assay includes the red fluorescence data.
Tox21 Assay Protocol Summary:
2,000 HEK293 cells in 5 uL of culture medium containing 10% dialyzed FBS per well were dispensed into black wall/clear bottom 1536-well plates using a Multidrop Combi Dispenser (Thermo Scientific). The assay plates were incubated for 4-5 hr at 37C to allow cell attachment to the well bottom, followed by the transfer of 23 nL compound or DMSO vehicle by a pintool work station (Kalypsys, San Diego, CA). After the assay plates were incubated overnight at 37C and 5% CO2, fluorescence intensities in the assay plates were measured by an Envision (PerkinElmer, Shelton, CT) plate reader using three labels for measuring blue, green and red fluorescence at […] 460, 535 and 590nm respectively.
% is scaled to controls: 0 for no effect and ±100 for the full control effect.

| SMILES | outcome | fluorescence, % of fluorescent control |
| --- | --- | --- |
| CCCBr | inactive | – |
| FC(F)OC(F)(F)C(F)Cl (stereo not given) | inactive | – |
| CCC1(CC)C(=O)NC(=O)NC1=O | inactive | – |
| CCCCCCCCCCCCN(C)C | inactive | – |
| C=CCN1C[C@H](C)N([C@H](c2ccc(C(=O)N(CC)CC)cc2)c2cccc(OC)c2)C[C@H]1C | inactive | – |
| C[C@H](N)[C@H](O)c1ccc(O)c(O)c1 | inactive | – |
| CCOC(=O)NC(O)C(Cl)(Cl)Cl (stereo not given) | inactive | – |
| CCCC[P+](CC)(CCCC)CCCC (tested in a mixture with another compound) | inactive | – |
| COP(=O)(OC)OC(Br)C(Cl)(Cl)Br (stereo not given) | inactive | – |
| CCCCCCCCCCCCN=C(N)N | – | 0.144% [at 3.72 µM] (inactive) |
| CCCCCBr | inactive | – |
| O=C(NC(=O)c1cc(F)c(F)cc1Cl)Nc1cc(F)ccc1N1CCC(C(=O)O)CC1 | inactive | – |
| CC(C)(C)c1ccc(CCOc2ncnc3ccccc23)cc1 | inactive | – |
| CC(Oc1cc(Cl)c(Cl)cc1Cl)C(=O)O (stereo not given) | inactive | – |
| CC(C)(C)NCC(O)c1ccccc1Cl (stereo not given) | inactive | – |
| OC[P+](CO)(CO)CO | inactive | – |
| C[N+](C)(C)CC1CO1 (stereo not given) | inactive | – |
| CCCN(CCC)c1c([N+](=O)[O-])cc(C(C)C)cc1[N+](=O)[O-] | inactive | – |
| Nc1cccc2ccccc12 | inactive | – |
| C[N+]1(CCC(C(N)=O)(c2ccccc2)c2ccccc2)CCCCC1 | inactive | – |

| SMILES | outcome | fluorescence, % of fluorescent control |
| --- | --- | --- |
| O=C1CC[C@@]2(O)[C@H]3Cc4ccc(O)c5c4[C@@]2(CCN3CC2CC2)[C@H]1O5 | inactive | – |
| OCC1CO1 (stereo not given) | inactive | – |
| CCC1(C2=NCCN2)Cc2ccccc2O1 (stereo not given) | inactive | – |
| CC(C)c1ccc(OP(=O)(Oc2ccc(C(C)C)cc2)Oc2ccc(C(C)C)cc2)cc1 | inactive | – |
| C=CC(C)(CCC=C(C)C)OC(=O)c1ccccc1N (stereo not given) | inactive | – |
| Nc1c(Br)cc(Br)c2c1C(=O)c1ccccc1C2=O | – | -0.009% [at 18.6 µM] (inactive) |
| Clc1ccc(Cl)c(Cl)c1 | inactive | – |
| C#C[C@]1(O)CC[C@H]2[C@@H]3CCC4=CC(=O)CCC4=C3C=C[C@@]21CC | inactive | – |
| CCc1ccccc1N | inactive | – |
| CC(C)(C)N(NC(=O)c1ccc(Cl)cc1)C(=O)c1ccccc1 | inactive | – |
| O=C(Cc1ccccc1)c1ccccc1 | inactive | – |
| N#CC(C#N)=C(C#N)C#N | inactive | – |
| CN(C)c1ccc(N=O)cc1 | inactive | – |
| C[N+](C)(C)CCOC(=O)C(O)(c1ccccc1)c1ccccc1 | inactive | – |
| O=C(O)c1cc(I)cc(I)c1I | inactive | – |
| [Cl-].[Cl-].[Hg+2] | inactive | – |
| CC(O)CN1CCN(CC(=O)[O-])CCN(CC(=O)[O-])CCN(CC(=O)[O-])CC1.[Gd+3] (stereo not given) | inactive | – |
| CN1C(=O)CN=C(c2ccccc2)c2cc([N+](=O)[O-])ccc21 | inactive | – |
| O=[N+]([O-])O[C@H]1CO[C@H]2[C@@H]1OC[C@H]2O[N+](=O)[O-] | inactive | – |
| O=C(O)C(F)(F)C(F)(F)C(F)(F)C(F)(F)C(F)(F)C(F)(F)C(F)(F)C(F)(F)F | inactive | – |
